Laboratory results reported in PubChem BioAssay (NCI).
“And” between values parts separate entries of the source, which are not always exact repeats. Identical values can stand only once. This is part of a sample that, as a whole, favours compounds with a hit. Of some 83,000 tested, about 20% had one in any assay.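 Single-dose data. Exposure time 48 hours. Values below 10 considered active.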 Values without a mark were called inactive. The source made the active and inactive calls.

What was measured:
Experiment in all cases: NCI-60 one-dose screen, 48 h (100 = growth as untreated, 0 = no growth, -100 = all killed)
K-562 leukemia = conditions: 10 µM unless noted
MALME-3M melanoma = conditions: 10 µM unless noted
MDA-MB-231 breast = conditions: 10 µM unless noted
RXF 393 renal = conditions: 10 µM unless noted
SF-268 CNS = conditions: 10 µM unless noted
SF-295 CNS = conditions: 10 µM unless noted
SF-539 CNS = conditions: 10 µM unless noted
UACC-257 melanoma = conditions: 10 µM unless noted
M14 melanoma = conditions: 10 µM unless noted
HCT-15 colon = conditions: 10 µM unless noted
HT29 colon = conditions: 10 µM unless noted
SNB-75 CNS = conditions: 10 µM unless noted
U251 CNS = conditions: 10 µM unless noted
PC-3 prostate = conditions: 10 µM unless noted
SK-MEL-5 melanoma = conditions: 10 µM unless noted
UACC-62 melanoma = conditions: 10 µM unless noted
LOX IMVI melanoma = conditions: 10 µM
SK-MEL-28 melanoma = conditions: 10 µM unless noted
SNB-19 CNS = conditions: 10 µM unless noted
DU-145 prostate = conditions: 10 µM unless noted

| SMILES | growth (K-562 leukemia) | growth (MALME-3M melanoma) | growth (MDA-MB-231 breast) | growth (RXF 393 renal) | growth (SF-268 CNS) | growth (SF-295 CNS) | growth (SF-539 CNS) | growth (UACC-257 melanoma) | growth (M14 melanoma) | growth (HCT-15 colon) | growth (HT29 colon) | growth (SNB-75 CNS) | growth (U251 CNS) | growth (PC-3 prostate) | growth (SK-MEL-5 melanoma) | growth (UACC-62 melanoma) | growth (LOX IMVI melanoma) | growth (SK-MEL-28 melanoma) | growth (SNB-19 CNS) | growth (DU-145 prostate) |
| --- | --- | --- | --- | --- | --- | --- | --- | --- | --- | --- | --- | --- | --- | --- | --- | --- | --- | --- | --- | --- |
| O=C1C=Cc2ccccc2/C1=C/c1nc(-c2ccccc2)oc1O | 96.8% | 74.4% | 73.6% | 101% | 84.8% | 101% | 87.7% | 105% | 93.5% | 92.4% | 108% | 70.8% | 95% | 89.1% | 92.4% | 93.8% | 84.8% | 106% | – | – |
| CCOc1ccc(C(CN2CCOCC2)C(C)=O)cc1OC (centres undefined) | 45.5% | 84% | 94.6% | 85.8% | 105% | 102% | 89.6% | 90% | 93.8% | 54.2% | 107% | 85.9% | 95.9% | 101% | 93.6% | 93.6% | 68.9% | 102% | 103% | – |
| CCCCCC[C@@H](O)C/C=C\CCCCCCCC(=O)OCCOC | 137% | – | 90% | 110% | 106% | 131% | 106% | 100% | – | 103% | 101% | 90% | 105% | 90.4% | 96.2% | 90.6% | 86% | 105% | 97.8% | 116% |
| N#Cc1c2ccccc2nc2ccccc12 | 106% | – | 99.4% | – | 105% | 98.7% | – | 95.2% | 120% | – | 110% | 97.8% | 94.9% | 91% | 94.8% | – | 101% | 132% | 92.1% | 112% |
| CCCCCCCCCCCCCCCc1ccc(C(=O)C[n+]2ccccc2)cc1 | -81.6% (active) | – | -53.8% (active) | – | -87% (active) | -74.8% (active) | -98.4% (active) | -76.3% (active) | -90.4% (active) | -48.6% (active) | -39.3% (active) | -55% (active) | -42.2% (active) | -90.7% (active) | -31.6% (active) | -27.6% (active) | -55.9% (active) | -14.5% (active) | -84.1% (active) | -97.6% (active) |
| CCOc1cc2c(cc1O)/C(=N\OC)C[C@@H]1[C@@H]2CC[C@]2(C)[C@@H](O)CC[C@@H]12 | – | – | – | – | – | – | – | – | – | – | – | – | – | – | – | -31.9% [100 µM] (active) and -75.8% [100 µM] (active) | – | – | – | – |
| NC(CS/C(Cl)=C/Cl)C(=O)O (centres undefined) | 89.2% | 89.6% | 88.1% | 105% | 99.3% | 9.28% (active) | 104% | 78.3% | 58.2% | 85.5% | 86.8% | 103% | 84.7% | 64.1% | -60.9% (active) | 77.4% | -57.3% (active) | 73% | 85.9% | – |
| Cc1cc(C)c([I+]c2c(C)cc(C)cc2C)c(C)c1 | – | -51.6% (active) | -55.1% (active) | -36.7% (active) | -66.9% (active) | -33.7% (active) | -74.7% (active) | -49.6% (active) | -77.6% (active) | 25.7% | -10.5% (active) | -60% (active) | -88.7% (active) | -16.7% (active) | -96.8% (active) | -92.6% (active) | -89.2% (active) | -61.4% (active) | -78.3% (active) | 14.8% |
| CCOc1ccc(Nc2nc3c(s2)C(=O)c2ccccc2C3=O)cc1 | 37.2% | 52.9% | 33.9% | 105% | 73% | 102% | 108% | 94.7% | 85.9% | 30.4% | 115% | 76.3% | – | 57.4% | 62.1% | 56.6% | -5.52% (active) | 106% | 89.9% | – |
| CCCCN(CCCC)CCCCCCCCCCO | 93.9% | – | 120% | 106% | 109% | – | 105% | 106% | 93% | 94.3% | 89.2% | 101% | 102% | 115% | 103% | 114% | 95.2% | 112% | 110% | 111% |
| CC1(C)OC2C(COC(c3ccccc3)(c3ccccc3)c3ccccc3)OC(c3c[nH]c4c(N)ncnc34)C2O1 (centres undefined) | 32.4% | 93.5% | 75.7% | 79% | 57.4% | 57.9% | 90% | 74.9% | 52.5% | 55.3% | 46.4% | 61.9% | 56.7% | 25% | 60.8% | 65.2% | 54.8% | 66.8% | 66.1% | – |
| CC(=O)OC1CC2CCC1(C)C2(C)C (centres undefined) | – | 98.7% | 101% | 114% | 104% | 94.5% | 104% | 99.6% | 106% | 98.9% | 96% | 93.5% | 103% | 93.2% | 106% | 92.6% | 101% | 105% | 103% | 110% |
| COc1ccc2nc3c4c(nccc4c2c1)-c1ncccc1C3=O | – | – | – | – | – | – | – | – | – | – | – | – | – | – | – | -95.8% [50 µM] (active) and -100% [50 µM] (active) | – | – | – | – |
| CC1(C)N=c2cc3c(cc2N1c1ccc(Cl)cc1)=Nc1ccccc1N3c1ccc(Cl)cc1 | -18.7% (active) | 79.4% | 83.3% | – | 49.6% | 31.7% | 79.7% | 40.5% | 19.3% | – | 60.4% | 1.77% (active) | 39.3% | 7.55% (active) | 37.8% | 69.1% | 40.5% | 86.6% | 66.5% | – |
